Compounds with a hit are over-represented: about 1.3% of the library has one in this group of screens.
SRC3 inh: SRC3 coactivator transcriptional activity inhibitors, primary screen, cell-based, luminescence. AID 588352, 2011. actives 0.17% (n = 360,000). HEK293 GAL4-SRC3 luciferase reporter. inhibition, % at 3.6 µM;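 active means inhibition above a per-campaign cutoff, the mean of all compounds plus 3 SD, cut at about 60% in these data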;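 further: 0% = DMSO-treated cells and 100% = gossypol-treated cells at 36 µM; higher means less SRC3-driven luciferase light from the GAL4 reporter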
Gli-Sufu block: Gli-Sufu pathway antagonists, primary screen, luciferase luminescence, Sufu-KO-LIGHT cells, uHTS | Sufu-KO-LIGHT fibroblasts, Gli luciferase reporter luminescence | inhibition, % at 5 µM | actives 0.74% (n = 340,000);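 active means inhibition above about 55%, limit read from the data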;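 further: 0% = DMSO-treated cells and 100% = wells with medium but no cells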
SRC1 inh: SRC1 coactivator transcriptional activity inhibitors, primary screen, cell-based, luminescence; Nuclear receptor coactivator 1 (Homo sapiens), Q15788; HEK293 GAL4-SRC1 luciferase reporter; inhibition, % at 3.6 µM; actives 0.12% (n = 360,000);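 active means inhibition above the campaign mean plus 3 SD, with each screening campaign given its own cutoff, cut at about 60% in these data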;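 further: 0% = DMSO treated cells and 100% = gossypol at 36 µM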
COUP-TFII inh: NR2F2 transcriptional activity inhibitors, primary screen, cell-based, luciferase reporter, HEK293T, luminescence. HEK293T NGFI-A luciferase reporter. actives 0.7% (n = 370,000). inhibition, % at 8.6 µM. COUP transcription factor 2 (Homo sapiens), P24468;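 active means inhibition above a per-plate cutoff, mean inhibition of test wells between control levels plus 3 SD, cut at about 38% in these data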;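 further: cells cotransfected with COUP-TFII expression vector driving the NGFI-A reporter; 0% = median of COUP-TF2 test wells and 100% = reporter-only cells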
LRH-1 inv ag: LRH-1 (NR5A2) inverse agonists, primary screen, cell-based, luminescence, HEK293T, StAR-luciferase reporter | actives 0.13% (n = 360,000) | LRH-1 transfected, 24 h | Nuclear receptor subfamily 5 group A member 2 (Homo sapiens), O00482 | inhibition, % at 3.6 µM | AID 602396, 2012;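 active means inhibition above the mean inhibition of all tested compounds plus 3 SD, cut at about 73% in these data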;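 further: 0% = DMSO wells and 100% = reporter-only cells lacking LRH-1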
Target sequence (O00482 whole entry, looked up): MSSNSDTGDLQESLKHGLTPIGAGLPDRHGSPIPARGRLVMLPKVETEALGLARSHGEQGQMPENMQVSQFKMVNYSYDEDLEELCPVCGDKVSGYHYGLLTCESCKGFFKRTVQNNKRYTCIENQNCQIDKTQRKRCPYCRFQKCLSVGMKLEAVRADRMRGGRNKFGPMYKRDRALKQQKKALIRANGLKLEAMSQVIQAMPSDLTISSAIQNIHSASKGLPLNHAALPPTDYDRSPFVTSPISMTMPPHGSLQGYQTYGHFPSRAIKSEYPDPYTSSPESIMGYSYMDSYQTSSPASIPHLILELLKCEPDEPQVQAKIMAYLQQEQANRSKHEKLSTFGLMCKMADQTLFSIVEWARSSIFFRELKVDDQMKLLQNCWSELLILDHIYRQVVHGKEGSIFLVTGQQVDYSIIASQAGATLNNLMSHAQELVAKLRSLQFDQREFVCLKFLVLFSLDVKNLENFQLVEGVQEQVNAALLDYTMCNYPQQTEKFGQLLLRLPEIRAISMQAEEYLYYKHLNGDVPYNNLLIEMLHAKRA
SRC2 inh: inhibition of GAL4-SRC2 driven luciferase reporter, primary screen, SRC2 inhibitor project, cell-based, luminescence | Nuclear receptor coactivator 2 (Homo sapiens), Q15596 | HEK293 GAL4-SRC2 luciferase reporter | inhibition, % at 9 µM | actives 0.17% (n = 370,000) | AID 651957, 2012;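 active means inhibition above the mean inhibition of all tested compounds plus 3 SD, set per campaign, cut at about 52% in these data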;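 further: 0% = DMSO treated cells and 100% = cells given Gossypol at 36 µM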
Gli-Sufu confirm: Gli-SUFU pathway antagonists, confirmation, single concentration, luciferase luminescence, Sufu-KO-LIGHT cells | shares compounds with Gli-Sufu block | actives 40% (n = 2,500) | Gli luciferase reporter | inhibition, % at 5 µM;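 active means mean inhibition at 5 µM reaching about 45%, limit read from the data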;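 further: plate controls were DMSO-treated cells for no effect and wells lacking cells for full effect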
SufuKO cytotox: cytotoxicity in Sufu-KO-LIGHT cells, confirmation, cytotoxicity control for Gli-SUFU antagonist project, cell-based, ATP luminescence, single concentration; cytotoxicity, % at 5 µM; shares compounds with Gli-Sufu block; actives 32% (n = 2,500);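 active means mean cytotoxicity at 5 µM above about 25%, limit read from the data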;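 further: cells exposed to compound overnight for roughly 16 to 18 hours; plate controls were DMSO wells with cells for no effect and medium without cells for full effect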
Wnt3a cs: Wnt3a reporter signal inhibition, confirmation, counter-screen for Gli-SUFU antagonist project, Wnt-LIGHT cells, luminescence, single concentration | shares compounds with Gli-Sufu block | Wnt3a-driven luciferase reporter | inhibition, % at 6.25 µM | actives 20% (n = 2,500) | AID 651995, 2013;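 active means mean inhibition above about 25%, limit read from the data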
* = called active by the depositor.

For CCOC(=O)C1CCCN(C(=O)CCn2nc(-c3ccccc3)ccc2=O)C1 (centres undefined) the results were SRC3 inh 17.2, Gli-Sufu block 56.3*, SRC1 inh -21.2, COUP-TFII inh -2.8, LRH-1 inv ag -0.6, SRC2 inh 2.5, Gli-Sufu confirm 26.0, SufuKO cytotox 14.8 and Wnt3a cs -7.2.
Screening Cc1ccc(NC(=O)C2CCCN(c3nnc(-n4cccc4)s3)C2)cc1C (centres undefined) returned COUP-TFII inh 8.6 and SRC2 inh -0.8.
`S=C(Nc1ccccc1Cl)OCCN1CCCC12CCC(c1ccccc1)CC2` (centres undefined) gave COUP-TFII inh 13.6.
For C#CCn1cc[n+](CC(=O)N(C)C)c1 the results were SRC3 inh 8.9, Gli-Sufu block -6.0, SRC1 inh -4.9, COUP-TFII inh 0.2, LRH-1 inv ag -3.6 and SRC2 inh -9.2.
For Cc1cc(C2=NNC(=NC3CCCCC3)SC2)c(C)n1-c1c(C)n(C)n(-c2ccccc2)c1=O the results were SRC3 inh 1.0, Gli-Sufu block 0.0, SRC1 inh 10.7, COUP-TFII inh 18.1, LRH-1 inv ag 10.3 and SRC2 inh -5.2.
For S=C(Nc1ccccc1)Nc1ccccn1 the results were SRC3 inh -32.4, SRC1 inh -10.8, COUP-TFII inh 0.7, LRH-1 inv ag -8.0 and SRC2 inh -14.9.
CC(COc1cccc([N+](=O)[O-])c1)CN1CCC(C(O)(c2ccccc2)c2ccccc2)CC1 (centres undefined) was read as COUP-TFII inh -7.1 and SRC2 inh 1.0.
Screening CCC(=O)Nc1ccc(NC(=O)CSc2nc3cc4c(cc3cc2C)CCC4)cc1 returned SRC3 inh 13.1, Gli-Sufu block 1.9, SRC1 inh -7.2, COUP-TFII inh -7.0, LRH-1 inv ag 54.8 and SRC2 inh 14.8.
For COC(=O)[C@]12C[C@H](CC(=O)NCCc3ccccc3OC)C(=O)N(CCc3ccc(OC)c(OC)c3)C1=C[C@H](C(C)(C)C)O[C@@H]2C the results were COUP-TFII inh 25.3 and SRC2 inh -22.2.
CN1CCN(CCC(=O)Nc2ccc(Br)cc2)CC1 was read as SRC3 inh -6.1, Gli-Sufu block 84.4*, SRC1 inh -4.4, COUP-TFII inh 1.5, LRH-1 inv ag 3.4, SRC2 inh 17.8, Gli-Sufu confirm 11.2, SufuKO cytotox 16.1 and Wnt3a cs -15.8.
`Cn1nc(CC(=O)Nc2ccc3c(c2)CCC3)c2ccccc2c1=O` gave SRC3 inh -2.2, Gli-Sufu block 71.7*, SRC1 inh 8.1, COUP-TFII inh 5.0, LRH-1 inv ag 15.1, SRC2 inh -23.6, Gli-Sufu confirm 68.1*, SufuKO cytotox 40.7* and Wnt3a cs 3.0.
Screening CCOC(=O)c1ccc(N2C(=O)c3n[nH]c(C)c3C2c2ccco2)cc1 (centres undefined) returned SRC3 inh 2.4, Gli-Sufu block 4.5, SRC1 inh -1.8, COUP-TFII inh -3.9, LRH-1 inv ag -3.8 and SRC2 inh -14.7.
For C=CCN1CC(COCc2ccccc2)OCCS1(=O)=O (centres undefined) the results were COUP-TFII inh -4.7 and SRC2 inh -44.4.
Screening CCC(=O)N1CCN(c2ccnc3cc(Cl)ccc23)CC1 returned SRC3 inh 34.5, Gli-Sufu block 13.8, SRC1 inh 23.3, COUP-TFII inh 5.0, LRH-1 inv ag 0.5 and SRC2 inh 32.3.
Screening CCCCc1nnc(NC(=O)CSCc2cc(=O)n3cc(C)sc3n2)s1 returned SRC3 inh 11.9, Gli-Sufu block 51.4, SRC1 inh 8.0, COUP-TFII inh -1.6, LRH-1 inv ag 17.1, SRC2 inh -22.9, Gli-Sufu confirm 14.4, SufuKO cytotox 10.5 and Wnt3a cs -12.2.
For CNc1nc(NCc2ccccc2)c2ccccc2n1 the results were SRC3 inh -14.7, Gli-Sufu block 56.7*, SRC1 inh -8.5, COUP-TFII inh 7.2, LRH-1 inv ag 11.0, SRC2 inh -5.2, Gli-Sufu confirm 39.7, SufuKO cytotox 14.7 and Wnt3a cs -10.2.
COc1ccccc1NC(=O)c1ccc(S(=O)(=O)N2CCCC2)cc1 was read as SRC3 inh -9.5, Gli-Sufu block -5.2, SRC1 inh 12.8, COUP-TFII inh 4.3, LRH-1 inv ag -29.0 and SRC2 inh -15.7.
Screening COc1ccc2c(c1)nc(SCC(=O)C(C)(C)C)n2C returned SRC3 inh 10.0, Gli-Sufu block 63.8*, SRC1 inh 2.3, COUP-TFII inh -6.8, LRH-1 inv ag -20.3, SRC2 inh -19.3, Gli-Sufu confirm 23.9, SufuKO cytotox 5.8 and Wnt3a cs -5.5.
Screening c1ccc(CNc2nc(-c3cccs3)nc3ccccc23)nc1 returned SRC3 inh 5.0, Gli-Sufu block 5.4, SRC1 inh 18.6, COUP-TFII inh -10.1, LRH-1 inv ag 6.3 and SRC2 inh 28.7.
Screening COC(=O)CCC(=O)N1C2=NC3=C(C(=O)N(Cc4ccc5c(c4)OCO5)C3=O)C3N(C)c4ccccc4[C@]23C[C@H]1CO (some centres undefined) returned COUP-TFII inh 4.3 and SRC2 inh -5.1.
CCc1nnc(NC(=O)c2cc(-c3ccco3)nc3ccccc23)s1 was read as SRC3 inh 1.8, Gli-Sufu block 61.2*, SRC1 inh -6.6, COUP-TFII inh 4.9, LRH-1 inv ag 11.4, SRC2 inh -17.1, Gli-Sufu confirm 9.5, SufuKO cytotox 10.8 and Wnt3a cs -5.2.
